The campaign covered roughly 340,000 compounds. Fewer than 10 were called active. Not shown: some 2% with an inconclusive outcome. Calls come from the whole dose curve; as a rule, active = well fitted curve in the direction sought with a large enough effect; inconclusive = small, poorly fitted or top-dose-only effect, or another doubt; inactive = no such curve, though single readings can be large or run the other way. These entries were drawn from the full list.
assay: qHTS Assay for Modulators of miRNAs and/orActivators of miR-21; conditions: HeLa miR-21 FLuc reporter, luciferase, 48 h; series mostly up to 38.3 µM; activity change, positive = activation: at the top concentration;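 note: % of control where 0% means no effect; miR-21 action dims this reporter so a rising signal means less miR-21 action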
Source text: MLSCN Grant: 1 R21 NS059478-01 Assay Provider: Qihong Huang, The Wistar Institute NCGC Assay Overview: MicroRNAs (miRNAs) are endogenously encoded small (~20-25 nucleotides), nonprotein-coding RNAs that are involved in post-transcriptional repression of target messenger RNAs (mRNAs) (Le and Hannon, 2004). Estimated to be involved in the regulation of 30% of all protein-coding mRNAs (Filipowicz et al., 2008), miRNAs play a significant role in many biological processes including cellular differentiation and tissue development (Ghildiyal and Zamore, 2009).
NCGC Assay Protocol Summary: Reagents: HeLa cells stably expressing firefly luciferase (FLuc) under the control of a CMV promoter (upstream) and a miR-21 binding sequence directly downstream of the gene. These cells endogenously express miR-21. Control compounds used were compound C3 (provided by collaborator), N6-phenyladenosine (MP Biomedicals, 0215379625), and DMSO. Assay Summary: 6uL of HeLa miR-21-FLuc cells in assay buffer (DMEM, Invitrogen #21063-029; 10% FBS, HyClone #SH30071.03) were dispensed at 2000cells/well (3.3 x 10^5 cells/mL) into Greiner solid-white TC-treated 1536-well plates using a Multidrop Combi (Thermo Fisher Scientific). Plates were incubated for one hour at 37 degree Celsius, 95% humidity, 5% CO2. These assay plates were then treated with 23nL of compound or DMSO using a Kalypsys pin tool, which allows for delivery of a 24-point titration of each compound to the assay plate, with a final compound concentration ranging from approximately 40uM to 5pM. Assay plates were then incubated for 48 hours. After incubation, plates were allowed to come to RT for one hour prior to delivery of 3uL of 3X luciferase detection reagent. After a 15 minute incubation to allow for cell lysis, luciferase activity was measured using a ViewLux CCD imager (PerkinElmer), with an average exposure time of 2-12 seconds. Keywords: NIH Roadmap, MLPCN, MLSMR, qHTS, miR-21, microRNA, firefly luciferase, FLuc.

Activity change, positive = activation, inactive:
CSc1ncc(C(=O)NCc2ccccc2Cl)c(C(F)(F)F)n1 -5.83%, COc1ccc(CC(=O)Nc2nnc3n2CCS3)cc1OC -0.241%, Cc1ccc(-c2nn(CCC(=O)Nc3ccc(Cl)c(Cl)c3)c(=O)c3ccccc23)cc1 4.57%, CCC(=O)Nc1ccccc1-c1nc2ccccc2n(CC(=O)Nc2ccc(C)c(C)c2)c1=O -3.9%, CCN1CCc2nc3sc(C(=O)Nc4ccccc4OC(F)(F)F)c(N)c3cc2C1 26.3%, CCOC(=O)c1cc(NC(=O)c2ccc(F)cc2)c(=O)n2c1oc1ccccc12 -9.24%, CCOc1ccc(N(CC)S(=O)(=O)N2CCCC(C(=O)NCc3ccc(SC)cc3)C2)cc1 (centres undefined) 27.8%, COc1ccc(CNC(=O)CSc2n[nH]c(-c3ccc(F)cc3)n2)cc1 17.4%, COc1ccc(CN2C(=O)C(NC(=O)c3cccc(C)c3)(C(F)(F)F)N=C2c2ccccc2)cc1 (centres undefined) -0.25%, Cc1c(Cl)cccc1NC(=O)C(=O)NCCc1csc2nc(-c3ccccc3F)nn12 21.8%, COCCNC(=O)CSc1c(C)cnc2c1c(=O)n(C)c(=O)n2C -1.95%, O=C(c1ccccc1F)N1CCC(c2nc3c(nnn3Cc3cccc(F)c3)c(=O)[nH]2)CC1 -3.46%, COc1ccc(OC)c(NC(=O)CSC2=Nc3ccccc3C3=NC(CC(=O)NCc4ccc(F)cc4)C(=O)N23)c1 (centres undefined) 0.599%, COc1ccccc1-c1nnc(SCC(N)=O)o1 -43.6%, COc1cc(NS(=O)(=O)c2ccc3c(c2)OCC(C(=O)N2CCCC2)O3)cc(OC)c1 (centres undefined) 8.58%, Cc1ccc(C)c(NC(=O)CSC2=Nc3ccccc3N=C(c3ccc(F)cc3)C2)c1 4.67%, Cc1cc(C)cc(NC(=O)Cc2csc(C)n2)c1 -1.74%, CCc1nccn1S(=O)(=O)c1cc(Br)ccc1Br -2.49%, CC(=O)Nc1ccc(NC(=O)CSc2nnc3c4cc(Br)ccc4n(C)c3n2)cc1 -3.89%, Cc1ccc(C)c(CNC(=O)c2cc3ccccn3n2)c1 0.252%, Cc1ccc(C)c(Cn2c(C)c(CNCc3ccc(F)cc3)c(C(=O)O)c2C)c1 4.63%, CCOC(=O)c1ccc(NC(=O)CSc2nc3c([nH]c4ccccc43)c(=O)n2C)cc1 -6.03%, CCc1ccc(-n2nnc(-c3nc(-c4ccccc4)no3)c2C)cc1 -68.1%, O=C(NCCCN1CCN(c2cccc(Cl)c2)CC1)c1nnc(Cc2ccc(F)cc2Cl)o1 23.8%, CCNC(=O)CC1C(=O)N(c2ccc(F)cc2)C(=O)N1Cc1ccc(C)cc1 (centres undefined) 3.25%, CCOC(=O)c1[nH]c(C)c(CCC(=O)NCc2ccccc2C)c1C 0.547%, COc1ccc(NC(=O)COCc2cc(-c3ccco3)on2)cc1 1.75%, O=C(CCSCc1cccc(F)c1)NCc1ccccc1 3.37%, CN(Cc1ccccc1)c1ccc(-c2nc(-c3ccccc3)no2)cc1[N+](=O)[O-] 0.0426%, Cc1ccc(C(=O)Nc2cc3c(cc2N2CCCC2)n(C)c(=O)c(=O)n3C)cc1 -7.41%, CCCOC(=O)c1c(NC(=O)c2cc3nc(-c4ccc(OC)cc4)cc(C(F)(F)F)n3n2)sc2c1CCCC2 -6.35%, Cc1ccc(-c2nc(CS(=O)(=O)CC(=O)NCc3ccccc3Cl)c(C)o2)cc1 3.02%, Cc1nn(C(C)C(=O)NCCc2ccccc2)c(=O)c2c1sc1ccccc12 (centres undefined) -34.9%, CCN(C(=O)Cn1cc(S(=O)(=O)N2CCN(c3ccccc3F)CC2)c2ccccc2c1=O)c1ccc(C)c(C)c1 3.6%, CCOC(=O)c1cccc(NC(=O)c2cc(S(=O)(=O)N3CCCC(C)C3)cn2C)c1 (centres undefined) 13.2%, COc1ccc(-c2[nH]c3c(c2-c2c(-n4cccc4)n(C)c(=O)n(C)c2=O)c(=O)n(C)c(=O)n3C)cc1 -3.83%, O=c1c2cccnc2n(Cc2cccc(F)c2)c(=O)n1Cc1ccccc1Cl -6.44%, Cc1ccc(-c2nc(Cn3c(=O)cc(-c4ccccc4)c4c(C)nn(C)c43)c(C)o2)cc1 0.288%, COC(=O)c1c(NC(=O)C(C)Oc2ccc(Cl)c(C)c2)sc(C)c1C (centres undefined) -18.3%, Cc1cccc(Cn2c(SCc3ccc(C(=O)N4CCC(C)CC4)cc3)nc3ccncc32)c1 25.3%, CCc1cnc2c(c1SCC(=O)c1ccccc1)c(=O)n(C)c(=O)n2C -16.3%, CC(C)c1ccc(NC(=O)c2ccc(Cn3nc(N4CCN(c5ccccc5)CC4)ccc3=O)o2)cc1 2.33%, Cc1ccc(-c2nnc3c4ccccc4c(C)nn23)cc1NC(=O)c1cccc(Br)c1 -9.57%, CC(=O)c1ccc(NC(c2ccc(F)cc2)c2nnc(-c3ccccc3)o2)cc1 (centres undefined) 0.435%, CCN(C(=O)Cn1cnc2sc(C)c(S(=O)(=O)N3CCN(c4ncccn4)CC3)c2c1=O)c1ccccc1F -1.51%, Cc1cccc(N2CCN(C3=C(c4ccccc4)C(=O)c4ccccc43)CC2)c1C 16.4%, COc1cccc(NC(=O)c2csnn2)c1 -36.8%, N#C/C(=C\c1cccc(F)c1)c1nc(-c2cc3c(ccc4ccccc43)oc2=O)cs1 2.83%, CC(=O)c1ccc(NC(=O)C2CCN(S(=O)(=O)c3c(C)noc3/C=C/c3ccc(C)cc3)CC2)cc1 -1.89%, CCOc1ccccc1C(=O)NC1(C(F)(F)F)C(=O)Nc2c1c(=O)[nH]c(=O)n2-c1ccc(F)cc1 (centres undefined) 4.18%, O=C1CN(C(=O)Nc2ccccc2C(F)(F)F)C(c2ccccc2)c2c(sc3c2CCCC3)N1 (centres undefined) 1.97%, O=C1OC(C(=O)Nc2cccc(Br)c2)Cc2ccccc21 (centres undefined) -45.3%, O=C(CCOc1ccccc1)N(Cc1cccnc1)c1nc2ccc(Cl)cc2s1 -2.02%, CC(C)(C)NC(=O)CSc1nc(-c2ccc(F)cc2)cc(C(F)(F)F)n1 10.2%, O=C(CSc1nc2nccnc2c(=O)n1CCc1c[nH]c2ccccc12)Nc1ccccc1F 11.4%, Cn1c(SCC(=O)N2CCCc3ccccc32)ncc(C(=O)Nc2ccc(F)cc2)c1=O -2.64%, Cc1ccc(Cl)cc1N(C)C(=O)Cn1nc(Cc2cccnc2)c2ccccc2c1=O -8.75%, COc1ccc(SCc2cc(=O)c3ccc(C)c(C)c3[nH]2)cc1 1.63%, Cc1cccc(OCCSc2nc3ccccc3n2CC(=O)N2CCCCC2)c1C 8.76%, COc1ccc(NC(=O)C(c2ccccc2)N2Cc3ccccc3C2=O)cc1 (centres undefined) -2.4%, CCCN1CN=C(NS(=O)(=O)c2ccc(NC(C)=O)cc2)NC1 -7.13%, COc1ccc(-c2nn3c(=O)cc(CN4CCN(C(=O)c5ccc(OC)c(OC)c5)CC4)nc3s2)cc1 -0.908%, CCOC(=O)c1c(C)[nH]c(C)c1S(=O)(=O)N(C)CC(=O)N1CCN(c2ccccc2)CC1 -3.7%, COc1ccc2c(c1)c(=O)c(C(=O)c1ccccc1)cn2CC(=O)Nc1ccc2c(c1)OCCO2 -0.936%, Cc1ccc(CNS(=O)(=O)c2ccc(C(=O)N(C)C)s2)cc1 -3.73%, COc1ccc(-c2c3c(=O)n(C)c(=O)n(C)c3c3c(C)nc4ccccc4n23)cc1 0.257%, Cc1ccc(CN(C(=O)COc2ccc(Cl)cc2C)C2CCS(=O)(=O)C2)o1 (centres undefined) -1.35%, Cc1ccc(NC(=O)c2ccc3[nH]c(C)cc(=O)c3c2)c(C)c1 -42.2%, Cc1ccccc1CCNC(=O)C1CCN(c2nc3ccccc3nc2C(F)(F)F)CC1 6.8%, COC(=O)c1ccc(NC(=O)CCc2c(C)nn(-c3ccc(N4CCCC4)nn3)c2C)cc1 0.69%, Cc1cc(C)cc(NC(=O)c2cnc3sc(N4CCCC4)nn3c2=O)c1 8.36%, O=C(Cn1cnc2c(oc3ccccc32)c1=O)Nc1ccc(OC(F)(F)F)cc1 -0.243%, COc1ccccc1C(=O)OCc1cc(=O)n2nc(-c3cccs3)sc2n1 -12.8%, Cc1ccc(-c2nnc(SCc3ccccc3C)o2)cc1 -49.1%, CCN(CC)C(=O)CSc1nc2ccsc2c(=O)n1Cc1ccccc1Cl 9.18%, COc1ccc(CCNCc2c(C(=O)O)c(C)n(Cc3cccc(C)c3)c2C)cc1OC 0.673%, COc1ccc(-n2c(=O)c3c(c4cc(OC)ccc4n3C)n(Cc3cccc(C)c3)c2=O)cc1 -0.701%, COc1ccc(OC)c(CCNC(=O)CCCn2c(=O)c3cccn3c3cccnc32)c1 -7.82%, Cc1nn2c(=O)cc(COC(=O)c3cccc(NC(=O)COc4ccccc4Cl)c3)nc2s1 -1.72%
